PrPC surface inh: reduces human prion protein on the cell surface; cell surface PrPC, TR-FRET read-out; inhibition, % at 13.8 µM; 370,000 tested, 0.43% active; AID 720596; in the data active means inhibition above about 24%; further: 0% = median of the test wells and 100% = reference compound wells
DUSP3 inh: DUSP3 (human) phosphatase inhibition. P51452. recombinant VHR phosphatase, pNPP absorbance. inhibition, % at 13.3 µM. 290,000 tested, 0.52% active; in the data active means inhibition above about 50%
Target sequence (P51452 whole entry, looked up): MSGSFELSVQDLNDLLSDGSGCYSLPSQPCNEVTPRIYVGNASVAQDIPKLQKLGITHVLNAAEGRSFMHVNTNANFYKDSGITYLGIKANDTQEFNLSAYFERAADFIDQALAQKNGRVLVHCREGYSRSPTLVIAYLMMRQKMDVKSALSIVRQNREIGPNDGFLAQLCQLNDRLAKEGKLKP
PrP 5UTR inh: inhibition of PrP 5' UTR reporter expression; 340,000 tested, 0.35% active; cell-based PrP 5' UTR mRNA reporter, plate reader; inhibition, % (no concentration beside the values); AID 488862; in the data active means inhibition above about 52%; further: 0 = median of the neutral control wells
Mtb hypoxia rep: Mtb hypoxia fluorescent reporter inhibition; M. tuberculosis hypoxia-regulated fluorescent reporter, fluorescence; AID 1159583; fluorescence inhibition, % (test concentration not listed); 300,000 tested, 0.1% active; in the data active means fluorescence inhibition mostly above about 23%, no sharp cut-off; inactive means mostly below about 17%
SARS 3CLpro inh: SARS-CoV 3CLpro protease inhibition; 290,000 tested, 0.14% active; inhibition, % at 6 µM; recombinant SARS-CoV 3CLpro, quenched FRET peptide cleavage; AID 1706; in the data active means inhibition above about 12%
MazF activator: MazEF (E. coli) toxin RNase activation; P0AE70; FAM/BHQ RNA-DNA oligo cleavage fluorescence, 5 h; activation, % at 20 µM; 350,000 tested, 0.32% active; AID 504720; in the data active means activation above about 50%
Target sequence (P0AE70 whole entry, looked up): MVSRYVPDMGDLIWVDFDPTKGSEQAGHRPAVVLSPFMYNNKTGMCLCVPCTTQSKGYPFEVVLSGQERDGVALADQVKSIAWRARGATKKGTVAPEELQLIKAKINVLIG
* hit, by the source's call; i = inactive; x = no result shown; + = active, no number. A selection: hits, their analogues and other compounds. The true share with any hit is near 1.5%.

SMILES | PrPC surface inh | DUSP3 inh | PrP 5UTR inh | Mtb hypoxia rep | SARS 3CLpro inh | MazF activator
Cc1ccccc1C1C(C#N)=C2NC(=O)c3c(sc4c3CCCCC4)N2C2=C1C(=O)CC(C)(C)C2 (stereo unspecified) | x | 23 | x | -89 | 1 | x
COc1cc2c3nnc(-c4ccc(F)cc4)c-3cn(Cc3ccc(F)cc3)c2cc1OC | 13 | 11 | -7 | x | -20 | 118*
O=C1Nc2ccccc2S/C1=C/Nc1cccc(Cl)c1 | 7 | 27 | -71 | 15 | 0 | 59*
CCc1ccc(-c2ccc3nnc(SC)n3n2)cc1 | -17 | 14 | -25 | 5 | -4 | -5
Cc1nnc(N2C(=O)C(O)=C(C(=O)c3ccco3)C2c2ccc(C(C)(C)C)cc2)s1 (stereo unspecified) | -2 | 31 | -1 | 13 | -5 | 192*
O=C(Nc1ccc(Nc2ccccc2)cc1)c1ccc(Cl)c([N+](=O)[O-])c1 | -28 | 5 | -3 | 9 | 3 | 78*
CC1(C)OC2CC3C4CCC5=CC(=O)CC[C@]5(C)[C@@]4(F)C(O)C[C@]3(C)[C@]2(C(=O)CCl)O1 (stereo partly specified) | x | x | x | -1 | x | x
O=C(c1csc2c1CCCC2)N1CCN(c2ccc(F)cc2)CC1 | 8 | 4 | 9 | 1 | 3 | 53*
S=C1Cc2ccccc2N1 | 41* | 12 | 0 | 6 | -68 | -28
Cc1c(OCC(=O)NC2CC(C)(C)NC(C)(C)C2)ccc2c1oc(=O)c1ccccc12 | -7 | 53* | 3 | 5 | -8 | 14
COC(=O)[C@@]1(Cc2ccc(OC)cc2)C2c3cc(C(=O)N4CCCC4)n(CCO)c3CC2CN1C(=O)c1ccccc1 (stereo partly specified) | x | x | x | 15 | x | x
Cc1cnc(C(=O)OCC(=O)Nc2cccc3ccccc23)cn1 | -3 | x | -32 | 26* | x | -2
CC1(C(=O)N(CC(=O)NC2CCCC2)Cc2ccc(Cl)cc2)CC(=O)N=C2C=CC=CN21 (stereo unspecified) | 1 | 52* | -17 | 9 | 7 | 17
COc1cc2cc(Oc3ccc4ccc(=O)oc4c3)c(=O)oc2cc1OC1OC(CO)C(O)C(O)C1O (stereo unspecified) | x | x | x | 10 | x | x
CNC(=O)c1cc2cc(OC)ccc2oc1=O | x | 12 | -7 | 6 | -1 | 4
COc1ccccc1CNC(=O)C1Cc2cc(S(=O)(=O)N3CCCC3)ccc2N1C(C)=O (stereo unspecified) | 3 | 8 | 0 | -6 | -6 | 2
O=C(Nc1ccccc1)Oc1ccccc1N1CCOCC1 | 0 | 25 | -21 | 12 | -6 | 5
CC[n+]1c(/C=C/C=C/N(C(C)=O)c2ccccc2)sc2cc(OC)ccc21 | 1 | 8 | x | -49 | -1 | 506*
Cc1ccc(C2=CC(c3ccc(N(C)C)cc3)n3nnnc3N2)cc1 (stereo unspecified) | 1 | 21 | -10 | 0 | 0 | 64*
O=C(O)C1CCCC2CN3CCc4c([nH]c5ccccc45)C3C(O)C21 (stereo unspecified) | -4 | 56* | -9 | 12 | -3 | 23
Cc1ccc(CCNC(=O)c2coc3nc4ccccc4nc23)cc1 | -6 | 21 | -20 | -3 | 8 | 90*
Cc1cccc(C)c1NC(=O)CSc1nc(COc2ccccc2)nc2ccccc12 | 2 | 4 | -23 | -7 | -1 | 3
C=C1C(=O)C23CCC4C(C)(C(=O)OC)CCCC4(C)C2CCC1(O)C3 (stereo unspecified) | 86* | x | -22 | x | x | 0
N#Cc1c2ccccc2nc2ccccc12 | -10 | 31 | -23 | 62* | -1 | 3
O=C(NCc1cccnc1)/C(=C/c1ccc(Cl)cc1)NC(=O)c1ccccc1 | -7 | 11 | -6 | 2 | 0 | 0
SMILES | PrPC surface inh | DUSP3 inh | PrP 5UTR inh | Mtb hypoxia rep | SARS 3CLpro inh | MazF activator
CCCCNC(=S)NNc1c(Cl)cc(Cl)cc1Cl | 6 | 51* | -9 | 4 | 0 | 5
CCN(CC)S(=O)(=O)c1ccc(NC(=O)COc2c(OC)cccc2OC)cc1 | -6 | 56* | -16 | 2 | 3 | 0
Clc1ccc(-c2nnc(SCc3nc4ccccc4[nH]3)o2)c(Cl)c1 | 2 | 4 | -6 | 2 | 0 | 70*
Cc1ccc(-n2c(-c3nn(C)cc3Cl)n[nH]c2=S)cc1 | 12 | 8 | -16 | 8 | -3 | -2
CCOC(=O)c1c(C)oc2c1c(C=NCC1CCCO1)c(O)c1ccccc12 (stereo unspecified) | 14 | 51* | -13 | x | 5 | 10
FC(F)C(F)(F)Oc1cccc(Nc2nccn3c(-c4ccc5ccccc5c4)cnc23)c1 | 10 | x | x | x | x | x
COCC(=O)N(Cc1cc2ccc(C)c(C)c2n2nnnc12)C1CCCC1 | 0 | 54* | -17 | 0 | 2 | 4
CCC1CN(C(=O)NCc2ccc(F)cc2)c2cc(Cl)ccc2O1 (stereo unspecified) | -1 | 57* | -8 | 9 | 3 | -1
CCCc1noc2c1C(=NO)CC(c1ccccc1)C2 (stereo unspecified) | x | x | x | 7 | x | x
C(=NN=Cc1ccccc1)c1ccccc1 | x | x | x | 1 | x | x
CS(=O)(=O)Nc1ccc(-c2cc(C=C3SC(N)=NC3=O)c[nH]c2=O)cc1 | x | x | x | -3 | x | x
COc1ccc(CNCc2cc3c(cc2[N+](=O)[O-])OCO3)cc1 | -21 | 53* | -11 | -2 | -7 | 3
CCOc1ccc(Cn2c3ccc(OC)cc3c3nc4ccccc4nc32)cc1 | -3 | 11 | -19 | 4 | 0 | 65*
CNC(=S)NNS(=O)(=O)c1ccc(OC)cc1OC | -4 | -11 | 9 | 7 | -4 | 9
C=C(C)C1CC=C(C)/C(=N/NC(=O)CCC(=O)Nc2ccccc2Cl)C1 (stereo unspecified) | 6 | 55* | -5 | x | -1 | -4
COCCNC(=O)/C(C#N)=c1\s/c(=C\c2ccccc2OC(F)F)c(=O)n1Cc1ccccc1 | x | -18 | x | x | 4 | x
COC(=O)C1=C(c2ccc(C(C)=O)cc2)CC2CCC1N2C(=O)NC1CC1 (stereo unspecified) | x | x | x | 5 | x | x
O=C(CN1CCCC1)NC(c1ccccc1)c1ccccc1 | -5 | 51* | -23 | 6 | -2 | 4
CCN1C(=NCCc2ccc([N+](=O)[O-])cc2)NC(c2ccccc2)C(C(=O)OC)C1C (stereo unspecified) | x | x | x | 20 | x | x
Cc1ccc(S(=O)(=O)N2CCC[C@H]2C(=O)NC2CCCCC2)cc1 | -8 | x | -16 | 5 | x | -4
CN1CCCN(C(=O)c2ccc(Br)cc2)CC1 | -8 | 35 | -23 | -2 | -3 | 7
COc1cc(SC)ccc1C(=O)Nc1ccccn1 | 3 | 2 | -27 | 3 | -1 | 9
COCCN1C(=O)NC(c2cccs2)C(C(C)=O)=C1C (stereo unspecified) | x | x | x | 2 | x | x
COc1ccccc1C(=O)N/C(=C\c1cn(C)c2ccccc12)C(=O)NCCCN1CCOCC1 | -8 | 57* | -20 | 14 | -2 | 3
CC(C)N1CCN(Cc2cccc3c2OCO3)CC1CCO (stereo unspecified) | -1 | 31 | -19 | 0 | 2 | 6
C=C1C(O)CC(C(C)C)N(CC(C)C)S1(=O)=O (stereo unspecified) | x | x | x | 8 | x | x
CCCc1cc(=O)oc2cc(OCC(=O)NCC(O)c3ccccc3)ccc12 (stereo unspecified) | 3 | 53* | -1 | 4 | -4 | 11
